This note sets out measurements from ChEMBL document CHEMBL3988442, “University of Dundee, Small-Polar-MMV Screening Library” (2021).

Test [1] concerns the target T1, Aspartate--tRNA(Asp/Asn) ligase (Mycobacterium tuberculosis (strain ATCC 25618 / H37Rv)) (UniProt P9WFW3). Also: in the data most compounds retested in dose-response had high values.
T1 sequence (whole entry): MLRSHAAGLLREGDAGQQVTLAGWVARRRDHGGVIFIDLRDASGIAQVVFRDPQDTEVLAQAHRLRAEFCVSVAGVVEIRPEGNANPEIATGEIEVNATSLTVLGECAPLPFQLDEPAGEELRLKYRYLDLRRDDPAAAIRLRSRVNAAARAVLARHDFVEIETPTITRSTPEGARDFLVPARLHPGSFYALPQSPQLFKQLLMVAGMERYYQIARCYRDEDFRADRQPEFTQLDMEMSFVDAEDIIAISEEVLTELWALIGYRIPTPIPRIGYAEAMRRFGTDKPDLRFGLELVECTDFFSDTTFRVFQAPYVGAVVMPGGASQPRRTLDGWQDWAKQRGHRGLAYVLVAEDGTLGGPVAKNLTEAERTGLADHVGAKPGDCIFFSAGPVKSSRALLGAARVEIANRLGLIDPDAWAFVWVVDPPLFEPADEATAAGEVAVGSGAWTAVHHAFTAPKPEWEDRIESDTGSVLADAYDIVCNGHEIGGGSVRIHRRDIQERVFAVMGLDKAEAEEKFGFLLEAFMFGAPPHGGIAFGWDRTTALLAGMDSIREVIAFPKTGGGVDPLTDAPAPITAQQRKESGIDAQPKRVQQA
The experiment in a line: Assay for Asp RNA synthetase-1 from Mycobacterium tuberculosis. In kind it is functional. The arrangement: scale not given: direction of the effect not stated beside the values. The note with it: 30 µM.

The target in test [2] is Shiga toxin 2 (Escherichia coli O157:H7) (UniProt P09385+P09386). Briefly: E. coli 0.157:H7 Shiga Toxin SOP - stx2 screening assay. In kind it is functional. Details: scale not given: direction of the effect not stated beside the values. The note with it: 30 µM.

As for `COc1ccc(CNCC2CCN(CC(C)O)CC2)c2ccccc12` (stereo not given), the Percent Effect is -5.41% in test [1] and -33.8% in test [2].

Turning to `Cc1cccc(C(=O)NC(CN2CCCC2=O)c2ccccc2)n1` (stereo not given), the Percent Effect was -1.37% in test [1] and 14% in test [2].

Turning to `O=C(Cc1ccc2c(c1)OCCO2)NCCc1nnc2n1CCC2`, the figures for the Percent Effect in test [1] and in test [2] were 6.11% and 15.8%, respectively.

For the compound `CC(=O)N(C)c1nc(CN2CCCCC2Cn2cncn2)cs1` (stereo not given), the Percent Effect in test [1] is -3.1%; in test [2] it was 9.21%.

Consider `Cc1ccc(OCCC(=O)NC2CCc3nccn3C2)cc1` (stereo not given), for which the Percent Effect in test [1] is -1.56%; in test [2], -18%.

As to `COCc1ccccc1CNc1nnc(C)c(C)c1C#N`, the Percent Effect in test [1] turned out to be 7.84%; in test [2], 29.7%.

For the compound `Cc1ccc(NC2CCN(C(=O)c3cc(C(N)=O)cs3)CC2)nn1`, the Percent Effect in test [1] turned out to be 4.69%; in test [2], 3.48%.

On to `CC(NC(=O)CN(C)S(C)(=O)=O)c1nnc2n1CCCCC2` (stereo not given), for which the Percent Effect is 5% in test [1] and -25.1% in test [2].

Take `N#Cc1ccccc1CN1C[C@@H]2CC[C@H](C1)N(Cc1cscn1)C2=O`: the Percent Effect in test [1] was -3.02%; in test [2], 3.66%.

In the case of `CC(C)Sc1nnc(CCNC(=O)OC(C)(C)C)o1`, the results for the Percent Effect in test [1] and in test [2] were -0.987% and -76.8%, respectively.

Regarding `CN(Cc1ccc(Cl)c(Cl)c1)C(=O)CNC(N)=O`, the figures for the Percent Effect in test [1] and in test [2] were 0.719% and 10.2%, respectively.

As to `Cc1noc([C@@]23CCO[C@@H]2CCN(CC2CCOCC2)C3)n1`, the Percent Effect was 6.14% in test [1] and -16.8% in test [2].

Regarding `Cc1ccc(NC2CCN(C(=O)CN(C)C3CC3)CC2)nn1`, the Percent Effect was -0.538% in test [1] and -2.23% in test [2].

With `Cc1ccc(CC(=O)N2CCCCC2c2nc(C)cs2)cn1` (stereo not given), the Percent Effect was -2.2% in test [1] and 1.25% in test [2].

Take `Cc1noc([C@@H]2CC[C@@H]3[C@@H](CCN3S(=O)(=O)C3CC3)O2)n1`: the Percent Effect in test [1] is 0.155%; in test [2], -17.9%.

Turning to `O=C(c1ccccn1)N1C[C@@H]2CC[C@H](C1)N(C(=O)CCc1cccs1)C2`, the Percent Effect in test [1] is 12%; in test [2] it was -22%.

Regarding `Cc1ccc(C(=O)N2C[C@@H]3OCCN(CCN4CCCC4)[C@@H]3C2)cn1`, the Percent Effect in test [1] is -1.02%; in test [2], 3.78%.

In the case of `NCCn1nc(C2CCN(Cc3ccc(Cl)c(Cl)c3)C2)c2nccnc21` (stereo not given), the Percent Effect in test [1] was -4%; in test [2] it was -105%.

`CSc1ncccc1C(=O)NCc1ccc(CS(=O)(=O)NC(C)C)cc1`: the Percent Effect in test [1] amounted to 4%; in test [2], 6.55%.

As to `Cc1nc2c(c(C)c1CC(=O)NCc1cccc(C#N)c1)c(=O)[nH]n2C`, the Percent Effect was 0.634% in test [1] and 25.4% in test [2].

For `CCc1nnc2n1CCN(CCS(=O)(=O)c1ccccc1)C2`, the Percent Effect is -3.04% in test [1] and 8.79% in test [2].

On to `CC(C)c1nn(C)c(N2CCOCC2)c1CNCC(=O)N(C)C`, for which the results for the Percent Effect in test [1] and in test [2] were -4.92% and -14.4%, respectively.

Consider `Cc1cnn(C(C)C2CC2)c1NC(=O)c1cnccn1` (stereo not given), for which the Percent Effect in test [1] is -3.45%; in test [2], -3.84%.

Regarding `NC(=O)NCC(=O)N1C[C@H]2CC[C@@H]1CN(Cc1ccccc1)C2`, the Percent Effect in test [1] is 15.6%; in test [2] it was -8.55%.

Turning to `Cc1nc(CN2CCOC(c3nc(C(C)C)n[nH]3)C2)oc1C` (stereo not given), the Percent Effect in test [1] is 0.999%; in test [2] it was -9.33%.

For `c1ccc(CCNC2CCc3ncnn3C2)nc1` (stereo not given), the Percent Effect in test [1] was 5.83%; in test [2], -16.7%.

For `Cc1ncsc1CN1C[C@@H]2COC[C@]2(C(=O)NCC2CC2)C1`, the values for the Percent Effect in test [1] and in test [2] were 0.838% and -13.5%, respectively.

Consider `Cc1nc(C2CCCN2Cc2ncc(C(C)C)o2)no1` (stereo not given), for which the Percent Effect in test [1] is -2.92%; in test [2], -16.6%.

Turning to `O=C(c1ccccn1)N1CCn2cnc(COCC3CC3)c2C1`, the Percent Effect in test [1] is 1.82%; in test [2] it was -5.26%.

Consider `CCc1c(C)nn(CCNC(=O)C2CCCN(C(=O)N(C)C)C2)c1C` (stereo not given), for which the Percent Effect in test [1] was -4.11%; in test [2], 20%.
